Assay outcomes (PubChem)
CtBP-E1A inh: CtBP/E1A binding inhibition. 340,000 tested, 0.49% active. activity change, % (test concentration not listed). AlphaScreen GST-E1A/His-CtBP binding, 1536-well; stronger effect = lower value; in the data active means activity change below about -65%; inconclusive means mostly about -30% to -63%
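GST-E1A and His-tagged CtBP (125 nM each as 5X stock) were preincubated with pin-transferred compound for 2 h at 37 °C in the dark, then glutathione donor and nickel acceptor beads were added for 1 h before AlphaScreen reading.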
G9a inh: inhibitors of human histone lysine methyltransferase G9a | Q96KQ7 | G9a H3K9 monomethylation, AlphaScreen, 2 h | Potency, µM (top dose mostly 102 µM), hits mostly inhibitors | 350,000 tested, 8.8% active | AID 504332; further: nearly all actives have a fitted effect of over 75% in size
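Methyltransferase reactions run at room temperature for 2 h (20 nM enzyme, 500 nM biotin-H3K9 peptide, 20 uM SAM) after a 15 min compound preincubation; product detected by AlphaScreen beads and anti-H3K9me1 antibody.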
BAZ2B block: inhibitors of human BAZ2B bromodomain; Q9UIF8; AlphaScreen BAZ2B-H3K14Ac peptide displacement; Potency, µM (doses to about 114 µM), usual class: inhibitors; 360,000 tested, 4.4% active; AID 504333; further: nearly all actives have a fitted effect of over 60% in size
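Complex of BAZ2B and biotin-H3K14Ac (50 nM apiece) forms over 30 min at RT, then faces library compounds up to 110 uM for another 30 min; AlphaScreen beads added, 20 min dark incubation, luminescence read.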
HP1b chromo inh: HP1-beta chromodomain-methylated histone interaction inhibition; AlphaScreen HP1-beta / biotin-H3K9me3 peptide binding; 390,000 tested, 0.56% active; Potency, µM (highest dose often 114 µM), usual class: inhibitors; further: nearly all actives have a fitted effect of over 70% in size
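Compound inhibition of the preformed complex between 50 nM HP1-beta and 50 nM biotinylated H3K9me3 peptide was read by AlphaScreen. Buffer was PBS pH 7.4 with 0.01% Tween-20. Incubations ran 30 min at room temperature, with 10 ug/mL donor/acceptor beads.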
Six1-Eya2 blk: inhibitors of human Six1/Eya2 interaction; Q15475+O00167; AlphaScreen GST-Six1/His-Eya2 binding, biochemical; stronger effect = lower value; activity change, % (concentration not given with the values); 360,000 tested, 0.56% active; AID 651725; in the data active means activity change below about -65%; inconclusive means mostly about -30% to -63%
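AlphaScreen luminescence read after one hour at 37 °C in darkness. Pin-transferred compounds met GST-Six1 and His-Eya2 protein (5X stock 250 nM/500 nM) plus glutathione donor and Ni-chelate acceptor beads (5X, 50 ug/mL).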
JMJD2A Tudor: inhibitors of human JMJD2A Tudor domain. O75164. AlphaScreen JMJD2A-Tudor / H3K4me3 peptide binding. Potency, µM (top dose mostly 114 µM), hits mostly inhibitors. 390,000 tested, 4.4% active; further: nearly all actives have a fitted effect of over 50% in size
Target sequence (O75164 whole entry, looked up, the tested form may be a part): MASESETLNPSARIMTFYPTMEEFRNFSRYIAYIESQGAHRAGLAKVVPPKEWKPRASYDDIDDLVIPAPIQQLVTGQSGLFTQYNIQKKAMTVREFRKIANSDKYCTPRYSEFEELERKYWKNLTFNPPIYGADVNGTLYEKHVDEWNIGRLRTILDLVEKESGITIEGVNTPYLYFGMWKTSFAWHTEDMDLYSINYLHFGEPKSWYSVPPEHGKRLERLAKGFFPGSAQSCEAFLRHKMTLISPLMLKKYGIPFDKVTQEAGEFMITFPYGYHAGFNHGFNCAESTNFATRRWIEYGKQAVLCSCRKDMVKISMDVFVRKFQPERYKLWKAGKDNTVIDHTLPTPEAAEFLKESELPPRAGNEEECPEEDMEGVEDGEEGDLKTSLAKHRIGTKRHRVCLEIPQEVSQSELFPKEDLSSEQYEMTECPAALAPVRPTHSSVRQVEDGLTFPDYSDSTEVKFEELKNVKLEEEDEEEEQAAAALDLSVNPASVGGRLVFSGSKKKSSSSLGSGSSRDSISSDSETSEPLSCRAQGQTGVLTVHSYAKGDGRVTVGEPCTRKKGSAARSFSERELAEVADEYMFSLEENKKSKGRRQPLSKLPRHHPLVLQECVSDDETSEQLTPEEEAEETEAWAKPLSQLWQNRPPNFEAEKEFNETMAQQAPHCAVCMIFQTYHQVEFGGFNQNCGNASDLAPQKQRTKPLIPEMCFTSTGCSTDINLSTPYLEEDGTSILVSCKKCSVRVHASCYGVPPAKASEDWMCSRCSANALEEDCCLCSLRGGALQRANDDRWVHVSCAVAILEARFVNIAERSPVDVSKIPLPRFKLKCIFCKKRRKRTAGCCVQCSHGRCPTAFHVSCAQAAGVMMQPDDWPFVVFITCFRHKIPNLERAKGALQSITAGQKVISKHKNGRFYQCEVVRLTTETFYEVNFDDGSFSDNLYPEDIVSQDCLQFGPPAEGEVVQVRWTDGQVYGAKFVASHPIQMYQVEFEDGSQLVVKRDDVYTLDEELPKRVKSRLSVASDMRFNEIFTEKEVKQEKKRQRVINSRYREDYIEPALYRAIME
12-hLO 8HQ R1: blocks human 12-lipoxygenase product formation in cuvette. purified 12-hLO, cuvette UV 234 nm product formation. 35 tested, 60% active. shares compounds with BAZ2B block. Potency, µM, usual class: inhibitors. AID 2163;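 active means compounds that slowed 12-hLO product formation enough to yield a measured IC50 potency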
KDM4E inh: blocks human JMJD2E demethylase activity; 130 tested, 89% active; AID 493212; JMJD2E demethylase, FDH-coupled NADH fluorescence (FDH is formaldehyde dehydrogenase); shares compounds with BAZ2B block; Potency, µM (top dose mostly 57 µM), hits mostly inhibitors
ME-1 prolif: reduces ME-1 leukemia cell proliferation | shares compounds with BAZ2B block | ME-1 cell proliferation, ATP luminescence, 48 h | 140 tested, 20% active | Potency, µM (top dose mostly 56.1 µM), hits mostly inhibitors | AID 504370
Numbers stand for hits; - = inactive; ? = inconclusive; . = not tested or not shown; [ ] = remark or other dose. In the library only some 10% were active in any assay of this set; here they are far more common. Unless noted, the call rests on the fitted dose curve; in most records, active means well fitted curve in the direction sought with a large enough effect; inconclusive means small, poorly fitted or top-dose-only effect, or another doubt; inactive means no such curve, though single readings can be large; an effect the other way counts as inactive or inconclusive.

SMILES	CtBP-E1A inh	G9a inh	BAZ2B block	HP1b chromo inh	Six1-Eya2 blk	JMJD2A Tudor	ME-1 prolif	others
CCOC(=O)C1=NN(c2ccccc2)C(=O)C1	.	.	-	-	-	-	.
Fc1ccccc1-n1c(-c2ccc3ccccc3n2)n[nH]c1=S	-	-	?	-	-	-	.
C=CN1CCCC1=O	.	.	.	.	.	.	-
CCC(=O)NC(c1cc(Cl)c2cccnc2c1O)C(C)C (configuration not stated)	.	-[12.7 µM]	79.4µM	-	.	?	.	12-hLO 8HQ R1=1.2µM;KDM4E inh=20.4µM
Cc1cccc(Oc2ccc(NC(=O)CCC(=O)OCC(=O)c3ccc(Br)cc3)cc2)c1C	.	-	-	-	.	-	.
Brc1ccc(C2Nc3cccc4cccc(c34)N2)o1	-	20µM	?	?	-	?	-
CC(=O)Oc1cc2cccc(OC(C)=O)c(=O)c2c(OC(C)=O)c1OC(C)=O	-	2.82µM	1.58µM	?	?	8.91µM	?
CCN(CC)CCNc1nc(-c2ccc(OC)cc2)c(-c2ccc(OC)cc2)s1	-	.	?	-	-	?	.
Fc1ccc([C@H]2CCNCC2COc2ccc3c(c2)OCO3)cc1 (some centres not stated)	.	-[2.33 µM]	.	.	.	.	-
CCOC(=O)[C@H](CCc1ccccc1)N[C@@H](C)C(=O)N1[C@H](C(=O)O)C[C@H]2CCCC[C@@H]21	.	-	.	.	.	.	-
Nc1ccc(N)c(C(=O)O)c1	?	7.94µM	3.98µM	3.16µM	-81.7	3.55µM	-
CCc1ccccc1NC(=O)c1ccc(Cn2nc(N3CCN(c4ccccc4)CC3)ccc2=O)o1	.	?	-	-	.	?	.
CC1CC2C3CCC4=CC(=O)C=C[C@@]4(C)[C@]3(F)C(O)C[C@]2(C)[C@]1(O)C(=O)CO (some centres not stated)	.	-[2.33 µM]	.	.	.	.	.
Clc1ccc(CNc2ncnc3nc[nH]c23)cc1	.	.	.	-	.	-	.
COC(=O)c1c[nH]n2c(=O)c(C(C)C)c(C)nc12	-	-	-	-	-	-	.
CCC(=O)NC(c1ccco1)c1cc(Br)c2cccnc2c1O (configuration not stated)	.	-[12.7 µM]	28.2µM	.	.	.	.	12-hLO 8HQ R1=2µM;KDM4E inh=32.4µM
Oc1ccc(/C=N/NC(=S)Nc2cccnc2)c(O)c1	-81.6	25.1µM	2.82µM	-	-89.9	39.8µM	14.1µM
Cc1cccc(CSc2ccc3nnc(CCNS(=O)(=O)c4ccccc4)n3n2)c1	.	-	-	-	.	-	.
CNc1sc(C(=O)c2ccc(F)cc2)c(N)c1-c1nc2ccccc2s1	?	8.9µM	50µM	-	-	?	.
CS(=O)(=O)N1CCC(N2CCN(Cc3ccccc3)C(=O)C2=O)CC1	.	-	-	-	.	-	.
COC(=O)c1sc2cccc(F)c2c1S(=O)(=O)N1CCN(c2cccc(OC)c2)CC1	.	-	-	-	.	-	.
O=c1oc2c(O)c(O)cc3c(=O)oc4c(O)c(O)cc1c4c23	-	1.26µM	0.794µM	?	-74.5	0.708µM	-
Cc1cccc(CSCCNC(=O)CN(c2ccccc2)S(=O)(=O)N(C)C)c1	.	-	-	-	.	-	.
COc1ccc(-c2csc(N)n2)cc1	-	?	-	-	-	-	-
COc1cccc(C(=O)Nc2nc3c(s2)CCCC3)c1	.	10µM	?	-	.	?	.
SMILES	CtBP-E1A inh	G9a inh	BAZ2B block	HP1b chromo inh	Six1-Eya2 blk	JMJD2A Tudor	ME-1 prolif	others
Cc1ccccc1CN1C(=O)c2ccccc2S(=O)c2ccc(C(=O)NCc3ccc4c(c3)OCO4)cc21 (configuration not stated)	.	-	-	-	.	-	.
CCC(=O)NC(c1cc(Cl)c2cccnc2c1O)C1CC1 (configuration not stated)	.	-[12.7 µM]	31.6µM	-	.	79.4µM	.	12-hLO 8HQ R1=1.6µM;KDM4E inh=32.4µM
Cc1ccccc1NC(=O)c1ccc(S(=O)(=O)N(C)C)cc1	-	-	-	-	-	-	.
Cc1c2c(c(O)c3c(O)cccc13)C(=O)O[C@H]2C1C(N(C)C)C(O)=C(C(N)=O)C(=O)[C@H]1O (some centres not stated)	.	.	.	.	.	.	-
CC(=O)NC(c1cc(F)c2cccnc2c1O)C1CC1 (configuration not stated)	.	?	50.1µM	-	.	79.4µM	.	12-hLO 8HQ R1=-;KDM4E inh=28.9µM
NC(Cc1ccc(O)c(O)c1)C(=O)O (configuration not stated)	.	.	.	.	.	.	?
CCC(CC)C1C(C#N)=C(N)SC(N)=C1C#N	-	?	-	-	-	?	.
Cc1ccc2[nH]c3c(c2c1)CCCC3=O	-	-[12.7 µM]	?	-	-	-	.
Cn1cnnc1SCC(=O)N1N=C(c2ccc(Cl)cc2)CC1c1ccco1 (configuration not stated)	-	?	?	-	-	-	.
CC(=O)Oc1cc(-c2coc3cc(OC(C)=O)c(OC(C)=O)c(OC(C)=O)c3c2=O)cc(OC(C)=O)c1OC(C)=O	.	-[2.33 µM]	.	.	.	.	-
NCCc1ccc(O)c(O)c1	-	8.91µM	?	14.1µM	-	31.6µM	-
O=C(OCC1OC(OC(=O)c2cc(O)c(O)c(OC(=O)c3cc(O)c(O)c(O)c3)c2)[C@@H](OC(=O)c2cc(O)c(O)c(OC(=O)c3cc(O)c(O)c(O)c3)c2)C(OC(=O)c2cc(O)c(O)c(OC(=O)c3cc(O)c(O)c(O)c3)c2)C1OC(=O)c1cc(O)c(O)c(OC(=O)c2cc(O)c(O)c(O)c2)c1)c1cc(O)c(O)c(OC(=O)c2cc(O)c(O)c(O)c2)c1 (some centres not stated)	.	?	.	.	.	.	22.4µM
CC(=O)OCC(NC(=O)C(CCCCNC(=O)OCc1ccccc1)NC(=O)OC(C)(C)C)C1OC(n2cc(F)c(=O)[nH]c2=O)C(OC(C)=O)C1OC(C)=O (configuration not stated)	.	.	.	-	.	-	.
COC(=O)c1nnn(CC(=O)Nc2c(C)cccc2C)c1N	.	-	-	-	.	-	.
Cc1ccc(/C=N/Nc2cn[nH]c(=O)n2)o1	-68	-	40µM	-	?	?	.
Cc1cccc(NC(=O)Cn2c(=O)ccc3cc(S(=O)(=O)N4CCCC4)ccc32)c1C	.	-	-	-	.	-	.
COc1ccc(C2Sc3ccccc3N(CCN(C)C)C(=O)C2OC(C)=O)cc1 (configuration not stated)	.	-[2.33 µM]	.	.	.	.	-
COc1cc(/C=N/NC(=O)c2cncc(Br)c2)cc([N+](=O)[O-])c1O	-96.0	?	8.91µM	-	-91.3	-[11.4 µM]	35.5µM
O=C(NN1C(=O)CSC1=S)C(=O)NN1C(=O)CSC1=S	?	?	?	-	?	31.6µM	-
O=[N+]([O-])c1ccc(NC2CCN(Cc3ccccc3)CC2)c([N+](=O)[O-])c1	.	?	?	?	?	-	.
O=C(COc1ccccc1O)Nc1ccccc1Cl	-	-[2.33 µM]	-	-	-	-	.
